# SKKanGAS inh: inhibitors of SKKanGAS S. pyogenes growth in kanamycin (SK-promoter or general growth effect). BacTiter-Glo, 6 h. inhibition, % at 7.5 µM. 300,000 compounds, 1.3% hits. AID 1662;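 active means mean replicate score, as percent of positive control median, at least 50; inconclusive means mean below 50 but one replicate at or above 50; inactive means mean and every replicate below 50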;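 further: strain carries kanamycin resistance gene driven by streptokinase promoter and grows in 40 µg/ml kanamycin; loss of luminescence reflects streptokinase promoter inhibition or plain growth inhibition; 0% = median of DMSO wells and 100% = positive control at its reference dose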
# Beta cell apopt: beta cell apoptosis inhibition | INS-1E cytokine-induced death, ATP luminescence, 48 h; percent of positive-control rescue, neutral wells zero | protection from apoptosis, % (test concentration not listed) | AID 435005 | 300,000 compounds, 0.8% hits;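 active means Every replicate reaches about 75%, or at least half do and their mean reaches it too, limit read from the data; inconclusive means At least half of replicates reach the limit but their mean does not; inactive means Under half of replicates reach the limit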;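 further: 0% = cytokine-treated negative control wells and 100% = positive control rescue; higher means more ATP so stronger rescue from cytokine killing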
# Mdm2 MdmX PPI: disrupts the human Mdm2-MdmX interaction; O15151+Q00987; SaOS-2 split-luciferase Mdm2/MdmX complementation, luminescence; inhibition, % at 8 µM; 330,000 compounds, 3% hits; AID 485346;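 active means inhibition of at least 50% at 8 µM in the primary screen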
# MPTP inh: blocks calcium-induced mitochondrial swelling; 360,000 compounds, 1.4% hits; isolated mouse mitochondria, Ca2+ swelling absorbance, 30 min; inhibition, % at 10 µM; AID 602449;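 active means inhibition of 50% or more, scaled per plate between neutral and stimulator controls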;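 further: 0% = DMSO wells given calcium and 100% = 1 mM EGTA wells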
# GRIN3A LBD mod: modulators (binders) of human NR3A ligand-binding domain. NR3A LBD differential scanning fluorimetry, Tm shift; 0% = protein alone, 100% = glycine-bound protein. 340,000 compounds, 2.5% hits. Tm shift relative to glycine control, % at 25 µM;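 active means melting temperature shift of at least 10% of the positive control shift, at one fixed dose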
# CSC inhib: blocks cancer stem cells; cancer stem cell-like cells viability, luminescence; inhibition, % at 7.5 µM; 300,000 compounds, 1.1% hits; AID 2717; in the data active means inhibition above about 75%; inconclusive means no clear call, values can overlap the other calls; tested in HMLE shEcad cells
# Active calls of the source: *; ? = inconclusive; . = no result shown. Sampled rows, rich in hits. Any-hit rate of the full collection: about 6.9%.
SMILES,SKKanGAS inh,Beta cell apopt,Mdm2 MdmX PPI,MPTP inh,GRIN3A LBD mod,CSC inhib
O=C(COc1ccccc1Cl)NCCNC(=O)c1ccco1,0,.,-5,-2,0,-13
O=C(Cc1ccc(Cl)cc1)NCCS(=O)(=O)N1CCN(c2ccccc2)CC1,0,1,16,0,-1,.
Cc1ccnc(NC(=O)C2CCCN(S(=O)(=O)c3ccc4[nH]c(=O)ccc4c3)C2)c1 (configuration not stated),-3,.,14,-2,1,-6
Cc1c(Cl)cccc1Nc1nc(N)nc(CN2CCc3ccccc3C2)n1,80*,2,16,-2,-2,18
Cc1cc(N2CCC(C)CC2)n2ncc(-c3ccccc3)c2n1,-2,5,3,4,13*,-12
COc1ccc(CC(=O)Nc2ccc(S(=O)(=O)N(C)C3CCN(C)CC3)cc2)cc1,.,.,12,-1,0,.
CCOC(=O)c1sc(Nc2nc3c(F)cccc3s2)cc1C,-2,2,-44,44,29*,-8
CCN(CCO)c1nc(NCc2ccccc2)c2cnn(C)c2n1,6,-9,9,-1,0,58
O=C(N/N=C/c1ccc2c(c1)OCO2)C(=O)Nc1ccccc1Cl,.,-2,35,1,14*,7
C#CCOCCOCCOCCNc1nc(N2CCN(C(=O)CCCCCCCCCCNC(=O)Cn3cc(CCCCCN)nn3)CC2)nc(N2CCN(C(=O)CCCCCCCCCCNC(=O)[C@H]([C@@H](C)CC)n3cc(CCCCN=C(N)N)nn3)CC2)n1,.,86*,10,-13,-1,161*
O=S(=O)(c1ccc(Br)cc1)N1CCN(Cc2ccco2)CC1,-9,3,-2,0,-2,-3
O=C(Cc1ccccc1)NCCS(=O)(=O)N1CCN(c2ccccc2)CC1,54*,-8,15,0,3,.
C=CCN1C(=O)c2ccc(C(=O)N(C)CC(=O)Nc3ccc(Br)cc3C)cc2C1=O,4,-3,10,-2,5,7
COc1cccc(/C(O)=C/c2nc3ccc(C(=O)NCCc4ccc(Cl)cc4)cc3[nH]c2=O)c1,37,.,.,-2,11*,.
CC(Oc1ccc(Cl)cc1Cl)C(=O)NNC(=O)C(=O)N1CCCCC1 (configuration not stated),-6,-11,-4,1,1,2
COc1ccc(-c2cc(C(=O)Nc3sc4c(c3C#N)CCCC4)c3ccccc3n2)cc1,.,-2,.,-9,-5,18
COc1ccc2c(c1)CCc1c(C(=O)N3CCOCC3)noc1-2,-5,-6,-46,-2,-1,3
Cc1cccc(N2CCN(C(=O)COc3cc(=O)n(C)c4ccccc34)CC2)c1C,-2,-7,14,8,-1,-13
O=C(NCc1cccnc1)c1ccc(Cn2c(=S)[nH]c3ccc(Br)cc3c2=O)cc1,17,98*,17,-2,2,4
O=C(NCc1cccnc1)c1ccc([N+](=O)[O-])cc1,-2,103*,18,1,0,-21
CC1=C(C#N)c2nc(N)c(C#N)c(C)c2/C1=C\c1ccc(C)cc1,71*,.,30,.,.,31
C=CCSC1=NNC(c2ccc(C(C)(C)C)cc2)=NN1,4,-1,-43,2,-1,-5
COc1cccc(CN(C)CC(=O)Nc2cccc(S(N)(=O)=O)c2)c1OC,-2,-7,18,0,-1,-12
COc1ccccc1Nc1nc(NCCO)c2ccccc2n1,0,.,-12,.,.,.
Cc1ccc(CNC(=O)c2nc3nc(C)cc(C)n3n2)cc1,-1,-2,19,-1,0,-19
SMILES,SKKanGAS inh,Beta cell apopt,Mdm2 MdmX PPI,MPTP inh,GRIN3A LBD mod,CSC inhib
O=C(Nc1nc(N2C(=O)c3ccccc3C2=O)n(-c2ccccc2)n1)c1ccc(Cl)cc1,56*,3,2,14,-2,9
COc1ccc(/C=N/NC(=O)c2ccc3nc[nH]c3c2)cc1,2,-5,27,0,15*,0
Cc1ccc(S(=O)(=O)N(C)CC(=O)N(C)Cc2cccs2)cc1,.,.,.,0,.,.
O=C(/C=C/c1ccccc1)NNc1ccc(Cl)cc1,0,3,-1,0,-2,96*
CC12CC(NC(=O)N1c1cccc(C(=O)N3CCCCC3)c1)c1ccccc1O2 (configuration not stated),0,3,-11,-3,-5,-10
COc1cc(/C=N/Nc2ncnc3sc4c(c23)CCC4)ccc1O,70*,.,.,0,29*,.
CCOc1ccc(NC(=O)CC2C(=O)N(C)C(=S)N2Cc2ccco2)cc1 (configuration not stated),0,-7,22,0,17*,-4
Cc1ccc(S(=O)(=O)/N=C2/C=C(Sc3ncn[nH]3)C(=O)c3ccccc32)cc1,.,98*,.,9,-62,107*
CCOC(=O)c1c(CSc2ccc(C)cc2)oc2ccc(O)cc12,43,-7,25,26,5,135*
N#Cc1c(N)n(-c2ccccc2)c(=O)c2cc([N+](=O)[O-])ccc12,-17,-2,12,0,25*,8
O=C(Cn1c(-c2ccccc2)c[n+]2ccsc12)c1ccc([N+](=O)[O-])cc1,6,94*,-15,0,-1,22
FC(F)(F)c1cc(C(F)(F)F)c2ccc(N3CCOCC3)nc2n1,1,0,-4,-2,-1,-6
O=C(NCc1csc2ccc(Cl)cc12)Nc1cccc2ccccc12,5,-3,-7,18,2,-10
O=C(Nc1ccccc1Oc1cccnc1)C1CCCN(Cc2ccc(F)cc2)C1 (configuration not stated),-2,5,15,0,2,14
Clc1ccc(OCCn2c(-c3ccco3)nc3ccccc32)cc1,30,-3,7,5,-9,39
COc1ccc(Cl)cc1NC(=O)COC(=O)Cc1cc(OC)c(OC)c(OC)c1,.,6,22,0,17*,-12
Cc1cc(C(=O)OCC(=O)Nc2cccc(S(=O)(=O)N(C)C)c2)c2ccccc2n1,1,1,17,0,-6,0
CCC(C)NC(=O)[C@H]1N2C(=O)c3c(ccc(OC)c3OC)C2SC1(C)C (some centres not stated),-1,-7,-3,0,-1,-11
Cc1ccccc1NCc1ccc([N+](=O)[O-])s1,7,-7,-17,1,0,94*
Cc1noc(/C=C/N(C)C)c1S(=O)(=O)N1CCN(c2ccccc2)CC1,2,-3,3,1,-1,.
COCCNC(=O)CN(Cc1ccccc1)S(=O)(=O)c1ccc2nc(C)sc2c1,-4,-5,-7,0,2,-9
Oc1ccc(-c2[nH]ncc2-c2cccc3cccnc23)c(O)c1,5,-3,30,1,-1,1
COc1ccc(-c2coc3c(C)c4oc(=O)c(CCC(=O)O)c(C)c4cc23)cc1,53*,.,11,1,-9,.
CCCCCCN(C(=O)CCCCCN1C(=O)NC(c2ccc(-c3ccccc3)cc2)C(C(=O)OCc2ccccc2)=C1C)C(C)C(=O)NCCCC (configuration not stated),23,8,19,.,.,3

# Assay outcomes from PubChem.
